High-throughput results deposited in PubChem BioAssay by several laboratories.
This is a sample that favours compounds with a hit; in the whole collection about 4.8% have one here.
NF-kB expr up: compounds increasing NF-kB expression in human neuronal cells; NF-kB reporter expression; active compounds read high; fold change at 12.5 µM; 190,000 compounds, 1.6% hits; AID 1239; in the data active means fold change above about 3.3
APP 5'UTR act: activates APP 5'UTR luciferase reporter; SH-SY5Y APP 5'UTR luciferase reporter, luminescence; zero percent = DMSO vehicle wells; activation, % at 2 µM; 190,000 compounds, 1% hits;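 active means activation above a set limit, based on mean plus 3 SD of controls, cut at about 140% in these data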
Hsp70 act: switches on Hsp70 transcription | AID 1203 | HeLa Hsp70 promoter luciferase reporter, luminescence; scaled: vehicle 0, proteasome-inhibitor control 100% | 200,000 compounds, 0.04% hits | activation, % at 10 µM;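 active means activation above the mean across all tested compounds plus 3 SD, cutoff set per campaign, cut at about 5.5% in these data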;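 further: 100% = MG132 at 30 µM as the positive control and 0% = DMSO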
APP transl inh: APP translation inhibition; SH-SY5Y APP 5'UTR-luciferase reporter, luminescence; inhibition, % at 2 µM; 190,000 compounds, 0.82% hits;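 active means inhibition above a set limit, derived from the sample mean plus 3 SD, cut at about 45% in these data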
Wee1 degr inh: human Wee1 degradation inhibition, primary screen; reporter increase, % at 5 µM; HeLa Luc-Wee1K328M stability, luciferase luminescence; 100% = proteasome inhibitor MG132 effect; 220,000 compounds, 1.2% hits; P30291;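 active means activation above the mean of all tested compounds plus 3 SD, set per screening run, cut at about 8.8% in these data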;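 further: cells exposed to compound for 20 h before luminescence read; 0% = DMSO alone and 100% = MG132 at 30 µM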
Target sequence (P30291 whole entry K328M): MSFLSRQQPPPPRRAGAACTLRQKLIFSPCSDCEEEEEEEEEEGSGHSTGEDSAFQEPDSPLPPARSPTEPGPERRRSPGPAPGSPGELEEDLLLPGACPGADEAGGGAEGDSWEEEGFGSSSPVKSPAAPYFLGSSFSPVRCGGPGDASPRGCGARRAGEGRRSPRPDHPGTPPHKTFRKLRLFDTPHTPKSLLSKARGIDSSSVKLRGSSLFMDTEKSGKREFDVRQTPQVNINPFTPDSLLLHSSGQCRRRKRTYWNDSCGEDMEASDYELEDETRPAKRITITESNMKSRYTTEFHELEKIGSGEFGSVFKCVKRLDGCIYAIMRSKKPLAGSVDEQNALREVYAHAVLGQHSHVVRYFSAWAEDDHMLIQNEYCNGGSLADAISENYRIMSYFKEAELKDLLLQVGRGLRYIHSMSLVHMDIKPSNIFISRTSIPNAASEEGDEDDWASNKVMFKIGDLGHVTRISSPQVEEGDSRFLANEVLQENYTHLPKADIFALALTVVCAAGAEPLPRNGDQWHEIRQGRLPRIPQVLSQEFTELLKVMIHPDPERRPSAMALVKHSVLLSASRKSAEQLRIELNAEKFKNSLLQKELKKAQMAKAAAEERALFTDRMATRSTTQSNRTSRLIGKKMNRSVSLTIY
STAT1 activator: increases IFN-gamma driven STAT1 reporter signal; NIH 3T3 STAT1-luciferase reporter, luminescence; 100% = IFN-gamma alone, no compound; 200,000 compounds, 2.6% hits; activation (% of control), % at 5.5 µM; AID 932;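 active means activation above the screen-wide mean activation plus 3 SD, cut at about 130% in these data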;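 further: raw ratio to IFN-gamma control signal so 100% means no change and 0% no light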
Active calls of the source: *; / = not tested or not shown.

SMILES	NF-kB expr up	APP 5'UTR act	Hsp70 act	APP transl inh	Wee1 degr inh	STAT1 activator
COc1cccc(C(=O)Nc2ccc(NC(=O)C3CC3)cn2)c1	2.8	87	0	-87	3	122
CCOC(=O)c1c(NC(=O)c2ccccc2)sc2c(O)c(CN(CC)CC)ccc12	0.87	14	0	-14	-2	102
Cc1occc1C(=O)NNC(=O)c1ccccc1C(=O)O	1.4	181*	0	-181	6	146*
C/C(N)=C(/C#N)C(=O)CSc1nnc(Nc2ccccc2)s1	1.4	34	0	-34	1	148*
CC(C)[C@H](NC(N)=O)C(=O)Nc1ccc(OCc2ccccc2)cc1	1.2	-5	0	4	0	111
COc1cc(C(=O)N2CCN(C(=O)C3CC3)CC2)cc(OC)c1OC	1.3	-9	0	9	3	105
COc1ccc(-c2nc3ccccc3c(=O)o2)cc1OC	1.1	17	0	-17	-3	97
O=C(Nc1cc2c(oc1=O)CCCC2=O)c1ccc(Cl)cc1	1.4	18	0	-18	-2	136*
CC(C(=O)Nc1ccccc1)N(C)CCOc1ccc(Br)cc1 (configuration not stated)	1.1	19	0	-19	-1	108
COc1ccc2c(CC(=O)N3CCc4ccccc43)coc2c1	4.9*	142*	0	-142	4	127
CN(C)c1ccc(/C=N/NC(=S)NCc2ccccc2)cc1	1.5	-10	0	10	3	100
O=C1c2ccccc2-c2nc3ccccc3nc21	1.5	11	0	-11	1	132*
CCOc1ccc(-c2nc3ccccc3c(=O)o2)cc1	6.3*	112	0	-112	0	121
COc1ccc(NC(=O)c2ccc(-c3ccc(C)c4ccccc34)o2)cc1	1.2	0	0	0	0	99
Cc1cccc(CSc2nnc(-c3cnccn3)n2C)c1	/	/	/	/	0	/
COc1ccc(-c2ccc(-c3nnn(CC(C)=O)n3)cc2)cc1	2.2	87	0	-87	3	133*
CCCOC(=O)c1ccc(NC(=O)c2ccoc2C)cc1	3.5*	115	0	-115	0	141*
CC(OC(=O)c1cc2sccc2n1C)C(=O)NCc1ccco1 (configuration not stated)	1	-2	-1	2	4	93
Cc1cc(NC(=O)c2ccc(-c3ccccc3F)o2)no1	2	58	0	-58	6	144*
COc1ccc(-c2nc3c(Br)c(N)c(Br)cc3o2)cc1	1.7	113	0	-113	3	135*
CCC(=O)c1cn(CC(=O)O)c2ccccc12	1.1	19	0	-20	-2	99
Cc1cccc(N2CCN(C(=O)C3CCCCC3)CC2)c1C	1.1	-3	0	3	-1	95
Cc1conc1NC(c1cccs1)c1ccc2cccnc2c1O (configuration not stated)	1.1	-39	0	39	-1	100
S=C(c1ccc(-c2cccc(Cl)c2)o1)N1CCOCC1	5.7*	141*	0	-141	1	115
O=C(Nc1ccc(N2CCCCC2)cc1)c1ccc2ccccc2n1	2.5	85	0	-84	-1	144*
SMILES	NF-kB expr up	APP 5'UTR act	Hsp70 act	APP transl inh	Wee1 degr inh	STAT1 activator
Cc1cccc(/C(N)=N/OC(=O)Cc2ccccc2)c1	1.8	46	0	-46	0	147*
Cc1cccc(Cn2cnc3c(nnn3Cc3ccccc3F)c2=O)c1	1.2	-7	0	7	0	98
Cc1ccc(-c2nnc(N)s2)cc1	1.3	5	0	-5	-1	115
CCOCCCNC(=O)C1CCN(S(=O)(=O)CC)CC1	0.9	1	0	-1	15*	104
CCOC(=O)C1CCN(C(=O)CN2C(=O)C(CC)Oc3ccccc32)CC1 (configuration not stated)	1.1	0	0	0	-1	92
CC(=O)c1ccc(NC(=O)COC(=O)c2ccccc2Nc2ccccc2)cc1	1.2	0	-1	0	-1	95
O=C(CSc1nc2ccccc2o1)Nc1nc(-c2ccccc2)cs1	0.5	74	0	-74	6	147*
Cc1nn(-c2cccc(C(F)(F)F)c2)c(Cl)c1/C=N/Nc1cccc(C(=O)O)c1	8*	159*	0	-159	5	106
CCN1CCCC(OC(=O)Nc2ccccc2)C1 (configuration not stated)	0.91	2	0	-2	-3	100
Cn1c(=O)c2c(nc(Sc3ncnn3CC(=O)NC(C)(C)C)n2C)n(C)c1=O	0.97	23	0	-23	10*	105
Cc1cc2c(NCC(C)O)ncnc2s1 (configuration not stated)	1.2	6	0	-6	-2	101
Cc1nc(NC(=O)Nc2ccc(Cl)cc2)sc1C	1.9	101	0	-101	0	143*
Cc1nc2c(=O)n(C)c(=O)n(C)c2nc1Cl	0.37	-45	0	46*	6	90
O=C(OCC1CC(c2ccccc2)=NO1)c1ccc(Cl)cc1 (configuration not stated)	1.1	9	0	-9	-4	99
Clc1ccc(-n2nnnc2Sc2ncnc3sccc23)cc1	/	-93	0	92*	-2	82
CCOC(=O)C1=C(CN2CCN(c3ccc(F)cc3)CC2)NC(=O)NC1c1cccs1 (configuration not stated)	1	7	0	-7	1	96
Cc1ccccc1NC(=O)CSC1=C(C#N)C(c2ccsc2)CC(=O)N1 (configuration not stated)	1.3	-1	0	1	3	100
CS(=O)(=O)N(CC(=O)N1CCCCCC1)c1cccc(Br)c1	1.3	-2	0	2	0	105
CCOC(=O)c1sc(NC(=O)c2cc3ccccc3o2)nc1C	2.6	116	-1	-116	-5	142*
O=c1[nH]c2ccccc2nc1C(F)(F)C(F)F	0.97	20	0	-20	-1	138*
CCCc1c(C(=O)Nc2cc(C(C)(C)C)on2)cnn1-c1ccccc1	/	/	/	/	9.8*	/
CCCNC(=O)Cn1cnc([N+](=O)[O-])n1	1.1	36	0	-36	1	112
Cc1ccc(-c2nnc(SCC(C)C)n2C)cc1	1.4	47	1	-47	-1	138*
O=C(Nc1cccc(-c2cn3c(n2)SCC3)c1)c1ccc2ccccc2n1	1.1	87	0	-87	9	135*
S=C(c1ccc(-c2cccc(Cl)c2)o1)N1CCCCC1	1.5	180*	0	-180	2	147*
Cc1ccc(/C=N/n2c(-c3cccs3)n[nH]c2=S)cc1	4.1*	5	0	-5	-1	98
